The values below come from ChEMBL document CHEMBL3988442, “University of Dundee, Small-Polar-MMV Screening Library” (2021).

Common to all, as to parameters: scale not given: direction of the effect not stated beside the values
The target of experiment [1] is Protein translocase subunit SecA (Escherichia coli (strain K12)) (UniProt P10408). In words: Assay to Identify E. coli SecA ATPase Inhibitors. In kind it is functional. Conditions: 30 µM.
For experiment [2], the target named is T1, Ubiquitin-activating enzyme e1, putative (Leishmania donovani (strain BPK282A1)) (UniProt E9BSI1).
T1 sequence (whole entry): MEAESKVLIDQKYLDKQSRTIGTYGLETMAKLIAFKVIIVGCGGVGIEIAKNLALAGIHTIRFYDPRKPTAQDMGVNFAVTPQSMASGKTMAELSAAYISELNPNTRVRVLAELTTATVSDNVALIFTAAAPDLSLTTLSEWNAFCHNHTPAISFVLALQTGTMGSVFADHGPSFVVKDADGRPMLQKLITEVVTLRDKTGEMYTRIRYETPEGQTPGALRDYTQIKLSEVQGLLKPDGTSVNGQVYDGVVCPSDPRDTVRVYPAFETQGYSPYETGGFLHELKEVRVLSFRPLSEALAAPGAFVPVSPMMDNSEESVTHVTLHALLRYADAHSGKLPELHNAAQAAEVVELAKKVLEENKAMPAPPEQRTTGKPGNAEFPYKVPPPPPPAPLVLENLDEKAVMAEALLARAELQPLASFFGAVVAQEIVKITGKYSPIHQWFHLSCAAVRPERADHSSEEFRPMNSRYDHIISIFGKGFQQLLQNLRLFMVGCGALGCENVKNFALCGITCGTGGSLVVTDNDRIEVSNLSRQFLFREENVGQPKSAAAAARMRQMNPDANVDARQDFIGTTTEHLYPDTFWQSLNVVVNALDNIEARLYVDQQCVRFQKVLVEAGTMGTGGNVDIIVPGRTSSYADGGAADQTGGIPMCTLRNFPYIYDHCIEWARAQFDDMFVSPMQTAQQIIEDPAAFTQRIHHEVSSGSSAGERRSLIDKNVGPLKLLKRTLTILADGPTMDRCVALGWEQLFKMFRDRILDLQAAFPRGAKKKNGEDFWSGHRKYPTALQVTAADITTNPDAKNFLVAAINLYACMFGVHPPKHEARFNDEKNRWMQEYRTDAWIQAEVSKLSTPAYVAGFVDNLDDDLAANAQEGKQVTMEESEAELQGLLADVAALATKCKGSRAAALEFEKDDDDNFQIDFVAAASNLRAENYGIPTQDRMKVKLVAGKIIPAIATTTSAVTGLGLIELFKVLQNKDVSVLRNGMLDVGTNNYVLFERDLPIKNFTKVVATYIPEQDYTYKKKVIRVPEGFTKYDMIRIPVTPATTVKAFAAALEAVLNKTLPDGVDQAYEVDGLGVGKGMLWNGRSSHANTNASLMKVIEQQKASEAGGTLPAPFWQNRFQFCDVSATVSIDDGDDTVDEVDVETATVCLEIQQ
Briefly: Leishmania donovani Ubiquitin Activating Enzyme (LdE1). Conditions: 30 µM. In kind it is functional.

Experiment [3] concerns the target AMP-activated protein kinase, AMPK (Homo sapiens) (UniProt P54646+O43741+P54619+Q9UGJ0+Q9Y478+Q13131+Q9UGI9). Briefly: AMP-dependent Kinase enzyme assay. An in vitro enzyme assay that detects ADP turnover that is directly proportional to AMPK activity. This uses naive AMPK that is activated during the assay with MK-8722. It is filed as functional. Conditions: 30 µM.

Experiment [4] addresses Sialic acid-binding Ig-like lectin 9 (Homo sapiens) (UniProt Q9Y336). In words: Hs-Siglec9 ALPHAscreen SOP 20170721. As to conditions: 10 µM. For orientation: Bead proximity is the source of the signal in Alpha formats.
In the next experiment the test system is Trypanosoma cruzi. Briefly: Trypanosoma cruzi phosphomannomutase and mannose-1-phosphate guanylyltransferase assay. As to conditions: 10 µM. In kind it is functional.
In experiment [5] the target is T2, Arginase-2, mitochondrial (Homo sapiens) (UniProt P78540).
T2 sequence (whole entry): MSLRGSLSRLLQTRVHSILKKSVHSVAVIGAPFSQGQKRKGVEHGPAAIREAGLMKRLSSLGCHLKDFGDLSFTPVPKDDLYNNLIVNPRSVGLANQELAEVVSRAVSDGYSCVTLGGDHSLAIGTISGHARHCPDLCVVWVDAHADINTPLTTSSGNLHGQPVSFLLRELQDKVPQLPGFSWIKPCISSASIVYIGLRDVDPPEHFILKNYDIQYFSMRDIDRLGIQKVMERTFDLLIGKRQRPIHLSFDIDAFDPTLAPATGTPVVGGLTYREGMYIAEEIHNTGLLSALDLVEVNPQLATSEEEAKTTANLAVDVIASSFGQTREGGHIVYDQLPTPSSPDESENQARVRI
Briefly: in vitro enzyme assay to detect the production of urea directly proportional to the activity of Arginase II. Note: in the data most compounds retested in dose-response had high values. It is filed as functional. Conditions: 33.3 µM.

For experiment [6], the target named is T3, Proteasome subunit beta (Trypanosoma cruzi) (UniProt O96673).
T3 sequence (whole entry): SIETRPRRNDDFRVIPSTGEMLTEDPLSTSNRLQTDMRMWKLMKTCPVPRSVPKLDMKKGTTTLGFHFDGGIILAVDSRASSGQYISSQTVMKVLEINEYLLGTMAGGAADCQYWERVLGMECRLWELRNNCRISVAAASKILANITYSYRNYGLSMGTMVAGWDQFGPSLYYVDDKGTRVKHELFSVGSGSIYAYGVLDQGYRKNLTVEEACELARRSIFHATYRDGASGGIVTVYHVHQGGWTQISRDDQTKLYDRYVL
In words: Trypanosoma cruzi proteasome chymotrypsin-like activity (TcProtChymo) assay. Note: in the data most compounds retested in dose-response had high values. It is filed as functional. Conditions: 9.37 µM.

For a further experiment, the species on record is Homo sapiens. Briefly: To identify inhibition of the IFN signalling (Jak-Stat) pathway via expression of an eGFP reporter gene under the control of an IFN-stimulated response element (ISRE) containing MxA promoter. It is filed as functional. Conditions: 30 µM. On the technique in general: Reporter assays use an easily measured gene product as a stand-in for the process of interest.

In experiment [7] the target is T4, Tyrosyl-tRNA synthetase, putative (Trypanosoma cruzi (strain CL Brener)) (UniProt Q4DSP6).
T4 sequence (whole entry): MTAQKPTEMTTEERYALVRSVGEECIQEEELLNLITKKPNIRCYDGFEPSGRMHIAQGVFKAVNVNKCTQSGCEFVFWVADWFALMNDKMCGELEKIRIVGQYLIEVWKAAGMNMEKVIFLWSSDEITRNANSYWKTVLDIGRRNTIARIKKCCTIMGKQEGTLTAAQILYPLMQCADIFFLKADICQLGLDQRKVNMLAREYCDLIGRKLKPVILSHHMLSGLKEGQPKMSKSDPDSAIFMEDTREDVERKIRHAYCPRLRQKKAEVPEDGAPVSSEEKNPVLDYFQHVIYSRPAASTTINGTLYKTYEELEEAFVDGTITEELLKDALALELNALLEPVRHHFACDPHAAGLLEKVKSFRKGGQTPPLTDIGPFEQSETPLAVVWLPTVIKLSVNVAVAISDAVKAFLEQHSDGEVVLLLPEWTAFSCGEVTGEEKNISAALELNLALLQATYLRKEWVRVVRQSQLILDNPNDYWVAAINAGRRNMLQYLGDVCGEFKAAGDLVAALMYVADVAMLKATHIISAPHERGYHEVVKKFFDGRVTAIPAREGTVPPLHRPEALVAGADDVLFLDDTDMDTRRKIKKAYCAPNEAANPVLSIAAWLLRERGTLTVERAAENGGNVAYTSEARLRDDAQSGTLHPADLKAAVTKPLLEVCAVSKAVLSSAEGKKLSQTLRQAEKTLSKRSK
In words: Trypanosoma cruzi tyrosyl tRNA synthetase (TcYRS) _High Tyrosine SOP. Note: in the data most compounds retested in dose-response had high values. In kind it is functional. Conditions: 30 µM.

Experiment [8] deals with T4, Tyrosyl-tRNA synthetase, putative (Trypanosoma cruzi (strain CL Brener)). In words: Trypanosoma cruzi tyrosyl tRNA synthetase (TcYRS) SOP. In kind it is functional. Conditions: 30 µM.
Experiment [9] has as its target Chromo domain-containing protein 1 (Saccharomyces cerevisiae (strain ATCC 204508 / S288c) (Baker's yeast)) (UniProt P32657). In words: ScCHD-1 Enzyme Inhibition Assay. Note: in the data most compounds retested in dose-response had high values. In kind it is functional. Conditions: 30 µM.

SMILES strings stand for the structures. For some of these results: Results with a measured potency or affinity are listed apart.

Chromo domain-containing protein 1 (Saccharomyces cerevisiae (strain ATCC 204508 / S288c) (Baker's yeast)), sequence (P32657 whole entry, the tested form may be a part): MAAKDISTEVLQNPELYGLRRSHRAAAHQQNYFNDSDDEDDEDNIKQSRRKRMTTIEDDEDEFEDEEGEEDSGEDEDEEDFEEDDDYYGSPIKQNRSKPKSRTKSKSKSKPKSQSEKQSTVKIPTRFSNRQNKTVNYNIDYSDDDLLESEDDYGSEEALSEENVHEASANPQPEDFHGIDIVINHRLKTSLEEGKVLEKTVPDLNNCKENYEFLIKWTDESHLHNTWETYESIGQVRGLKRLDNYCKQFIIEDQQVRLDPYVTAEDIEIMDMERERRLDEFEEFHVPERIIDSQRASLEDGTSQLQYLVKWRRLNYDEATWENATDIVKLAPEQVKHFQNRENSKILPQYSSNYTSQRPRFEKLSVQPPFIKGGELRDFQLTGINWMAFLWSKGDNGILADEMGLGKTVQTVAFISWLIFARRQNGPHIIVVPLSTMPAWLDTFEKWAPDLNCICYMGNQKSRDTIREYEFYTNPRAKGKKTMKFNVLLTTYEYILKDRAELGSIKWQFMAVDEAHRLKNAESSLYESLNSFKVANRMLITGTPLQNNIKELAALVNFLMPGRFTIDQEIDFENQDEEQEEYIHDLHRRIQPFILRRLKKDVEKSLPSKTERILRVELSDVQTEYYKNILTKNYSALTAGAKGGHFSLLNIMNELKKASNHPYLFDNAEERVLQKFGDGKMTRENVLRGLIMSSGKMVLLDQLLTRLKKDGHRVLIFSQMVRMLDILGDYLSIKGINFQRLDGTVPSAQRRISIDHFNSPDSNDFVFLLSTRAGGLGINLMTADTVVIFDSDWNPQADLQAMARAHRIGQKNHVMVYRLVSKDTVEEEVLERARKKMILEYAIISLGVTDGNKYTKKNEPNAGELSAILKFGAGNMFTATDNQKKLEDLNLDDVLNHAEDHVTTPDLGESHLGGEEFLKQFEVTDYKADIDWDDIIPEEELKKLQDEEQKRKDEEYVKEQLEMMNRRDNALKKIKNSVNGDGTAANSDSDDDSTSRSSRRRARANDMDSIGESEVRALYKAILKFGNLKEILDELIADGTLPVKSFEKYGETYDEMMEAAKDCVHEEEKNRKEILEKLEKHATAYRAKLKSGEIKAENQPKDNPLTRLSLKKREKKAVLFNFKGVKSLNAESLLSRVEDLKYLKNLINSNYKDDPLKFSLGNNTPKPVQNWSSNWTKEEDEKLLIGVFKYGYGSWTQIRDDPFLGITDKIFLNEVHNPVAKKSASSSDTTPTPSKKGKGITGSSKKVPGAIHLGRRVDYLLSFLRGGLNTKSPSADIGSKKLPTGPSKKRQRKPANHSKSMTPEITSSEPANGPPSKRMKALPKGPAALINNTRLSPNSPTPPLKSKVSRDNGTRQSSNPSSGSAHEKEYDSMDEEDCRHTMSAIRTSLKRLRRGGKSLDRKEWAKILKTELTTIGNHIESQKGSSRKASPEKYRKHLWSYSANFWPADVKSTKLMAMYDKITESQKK
Sialic acid-binding Ig-like lectin 9 (Homo sapiens), sequence (Q9Y336 whole entry): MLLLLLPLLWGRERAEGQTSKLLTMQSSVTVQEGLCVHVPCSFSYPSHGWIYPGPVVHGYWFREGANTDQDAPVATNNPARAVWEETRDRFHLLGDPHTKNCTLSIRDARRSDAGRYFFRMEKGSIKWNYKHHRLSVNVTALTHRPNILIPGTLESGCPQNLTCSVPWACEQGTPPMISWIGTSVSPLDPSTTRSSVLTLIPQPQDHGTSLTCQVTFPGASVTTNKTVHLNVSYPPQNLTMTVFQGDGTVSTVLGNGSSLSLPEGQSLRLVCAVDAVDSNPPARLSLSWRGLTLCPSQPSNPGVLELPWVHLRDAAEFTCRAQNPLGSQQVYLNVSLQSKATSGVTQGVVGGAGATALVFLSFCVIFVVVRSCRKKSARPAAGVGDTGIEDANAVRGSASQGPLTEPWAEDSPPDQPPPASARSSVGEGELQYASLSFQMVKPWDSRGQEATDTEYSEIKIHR
Protein translocase subunit SecA (Escherichia coli (strain K12)), sequence (P10408 whole entry): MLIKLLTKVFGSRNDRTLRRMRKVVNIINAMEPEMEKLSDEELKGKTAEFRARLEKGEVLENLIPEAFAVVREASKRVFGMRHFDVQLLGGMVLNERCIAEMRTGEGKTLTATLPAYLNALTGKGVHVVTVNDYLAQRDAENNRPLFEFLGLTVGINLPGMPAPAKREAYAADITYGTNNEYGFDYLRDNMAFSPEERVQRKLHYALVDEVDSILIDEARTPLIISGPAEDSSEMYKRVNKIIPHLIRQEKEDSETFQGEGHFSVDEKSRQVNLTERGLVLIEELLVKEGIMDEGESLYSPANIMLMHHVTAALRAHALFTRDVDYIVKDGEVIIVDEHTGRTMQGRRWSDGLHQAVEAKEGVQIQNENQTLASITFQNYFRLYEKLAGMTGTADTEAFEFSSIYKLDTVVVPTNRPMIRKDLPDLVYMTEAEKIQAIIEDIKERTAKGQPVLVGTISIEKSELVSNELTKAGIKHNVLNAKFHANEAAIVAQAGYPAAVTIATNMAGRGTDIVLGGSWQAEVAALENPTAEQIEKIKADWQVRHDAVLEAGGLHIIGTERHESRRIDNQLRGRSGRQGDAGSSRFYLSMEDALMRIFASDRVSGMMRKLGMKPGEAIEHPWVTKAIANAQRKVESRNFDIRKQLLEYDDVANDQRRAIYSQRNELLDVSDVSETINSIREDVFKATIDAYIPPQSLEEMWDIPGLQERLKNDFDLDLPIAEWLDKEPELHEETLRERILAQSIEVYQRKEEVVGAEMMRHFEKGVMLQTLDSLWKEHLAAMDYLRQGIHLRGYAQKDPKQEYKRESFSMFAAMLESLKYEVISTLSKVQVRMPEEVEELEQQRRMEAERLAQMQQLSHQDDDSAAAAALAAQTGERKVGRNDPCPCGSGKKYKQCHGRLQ

With `O=C(Nc1cnn(CCN2CCOCC2)c1)c1ccccc1O`, the Percent Effect in experiment [1] was -4.19%; in experiment [2], 26.3%; in [3], -17.4%; in [4] it was 2.22%; in the experiment with Trypanosoma cruzi, 3.57%; in [5] it was 4.6%. Further, the Percent Effect was 16.9% in experiment [6]; -2.35% in the experiment listed under Homo sapiens; 6.37% in [7]; 19.5% in experiment [8]; -12.5% in experiment [9].
For the molecule `Cn1cccc1CNC(=O)N(CCO)C1CCCc2ccccc21` (stereo unspecified), the Percent Effect was -4.61% in experiment [1]; -5.26% in experiment [2]; -1.52% in [3]; 0.538% in experiment [4]; 3.8% with Trypanosoma cruzi; -14.2% in experiment [5]. Moreover, the Percent Effect in experiment [6] was 2.01%; in the experiment listed under Homo sapiens it was 1.76%; in experiment [7], 2.13%; in experiment [8], 0%; in [9] it was -9.55%.
For `Cc1n[nH]c(C2CN(C(=O)CCc3ccsc3)CCO2)n1` (stereo unspecified), the Percent Effect in [1] is -6.4%; in experiment [2], -2.74%; in experiment [3] it was 2.76%; in experiment [4] it was 0.78%; in the experiment on Trypanosoma cruzi it was 0.783%; in experiment [5] it was -7.27%. The Percent Effect in experiment [6] is -2.13%; in the experiment listed under Homo sapiens, -11.9%; in experiment [7], 0%; in experiment [8], 2.5%; in experiment [9] it was 0.695%.
For `CC(C)NC(=O)N1CCN(CC2CC2)CC2(CC(=O)N(C)C2)C1` (stereo unspecified), the Percent Effect in experiment [1] was 0.576%; in experiment [2], -10.8%; in experiment [3] it was 3.4%; in experiment [4] it was -6.25%; in the experiment on Trypanosoma cruzi, 0%; in experiment [5], 1.25%. The Percent Effect in experiment [6] is 7.02%; in the experiment filed under Homo sapiens it was -5.18%; in [7], 82.2%; in experiment [8], -6.1%; in experiment [9], 16.8%.
Consider `CCCC(=O)N1CCC(O)(Cn2c(CC)nc3ccccc3c2=O)CC1`, for which the Percent Effect in experiment [1] is -1.08%; in experiment [2] it was 17.6%; in experiment [3], 21.5%; in experiment [4] it was -2.15%; in the experiment with Trypanosoma cruzi it was 3.16%; in experiment [5], -1.16%. Moreover, the Percent Effect in experiment [6] is 9.2%; in the experiment listed under Homo sapiens, 17.3%; in experiment [7] it was 4.3%; in experiment [8], 3.9%; in experiment [9], -6.13%.
As to `O=C(COc1cccc2c1CCC2=O)NCc1ccccc1F`, the Percent Effect was -2.77% in experiment [1]; 13.2% in experiment [2]; 2.6% in [3]; -2.18% in experiment [4]; 4.58% with Trypanosoma cruzi; 11.8% in experiment [5]. The Percent Effect is 9.49% in experiment [6]; 11% in the experiment listed under Homo sapiens; 3.19% in experiment [7]; 10.4% in experiment [8]; -2.42% in experiment [9].
Consider `COCCCC1(CO)CCCN(CCc2ccccc2)C1` (stereo unspecified), for which the Percent Effect is -1.32% in experiment [1]; -2.74% in [2]; -1.63% in experiment [3]; -2.32% in experiment [4]; -5.09% in the experiment on Trypanosoma cruzi; 0.909% in experiment [5]. The Percent Effect in [6] is -0.887%; in the experiment filed under Homo sapiens, -2.97%; in experiment [7], 1.07%; in experiment [8] it was 2.5%; in [9], -2.34%.
Take `CC(C)Cc1cc(C(=O)NCCc2ccc(S(C)(=O)=O)cc2)[nH]n1`: the Percent Effect in [1] is -3.28%; in [2], 2.63%; in experiment [3] it was 9.53%; in [4] it was 3.29%; in the experiment on Trypanosoma cruzi, 3.8%; in experiment [5] it was 0%. For the same molecule, the Percent Effect is 12.9% in experiment [6]; 24% in the experiment listed under Homo sapiens; 0% in experiment [7]; 10.4% in experiment [8]; -3.35% in experiment [9].
In the case of `CC(C)Oc1ncc(C(=O)N2CCC(NC(=O)C3CC3)CC2)cc1Cl`, the Percent Effect in [1] is -5.61%; in [2], -2.74%; in experiment [3], -0.0193%; in experiment [4] it was -3.72%; in the experiment on Trypanosoma cruzi, -5.56%; in experiment [5], -0.798%. The Percent Effect in experiment [6] was 12.8%; in the experiment listed under Homo sapiens, 5.13%; in experiment [7] it was 0%; in [8], 6.17%; in [9] it was -0.607%.
With `Cc1noc(C(C)C)c1C(=O)NCc1cccc(N(C)C)c1`, the Percent Effect in experiment [1] was -7.07%; in [2], 18.2%; in experiment [3], -6.12%; in experiment [4], -1.43%; with Trypanosoma cruzi, -6.74%; in [5] it was -2.49%. Further, the Percent Effect was 8.28% in experiment [6]; 33% in the experiment listed under Homo sapiens; 4.85% in [7]; 9.76% in experiment [8]; -8% in experiment [9].
`COc1cccc(CC2CN(C3CCN(C(C)=O)CC3)CCO2)c1` (stereo unspecified): the Percent Effect in [1] is -1.38%; in experiment [2], -7.79%; in experiment [3] it was 2.17%; in experiment [4], 2.19%; in the experiment on Trypanosoma cruzi it was -1.87%; in experiment [5], -2.76%. For the same molecule, the Percent Effect in experiment [6] is -0.499%; in the experiment filed under Homo sapiens, -4.71%; in experiment [7], 2.15%; in experiment [8], 3.7%; in experiment [9], 1.6%.
